Results filed as inconclusive are left out. The source made the active and inactive calls. The calls were made as follows, unless noted: active = hit-call score of the fitted dose curve at least 0.9, where 1 is the maximum; inactive = score below 0.9.
What was measured:
[1] = biological target: Paired box protein Pax-6 (Homo sapiens) (UniProt P26367); assay: ATG_Pax6_CIS: Attagene CIS-FACTORIAL HepG2 Assay for human Paired Box 6 (PAX6) (AID 2282956); conditions: HepG2 CIS-FACTORIAL PAX6 reporter transcription, RNA readout; actives raise or lower the signal
Chain of Paired box protein Pax-6 (Homo sapiens) (P26367 whole entry, looked up): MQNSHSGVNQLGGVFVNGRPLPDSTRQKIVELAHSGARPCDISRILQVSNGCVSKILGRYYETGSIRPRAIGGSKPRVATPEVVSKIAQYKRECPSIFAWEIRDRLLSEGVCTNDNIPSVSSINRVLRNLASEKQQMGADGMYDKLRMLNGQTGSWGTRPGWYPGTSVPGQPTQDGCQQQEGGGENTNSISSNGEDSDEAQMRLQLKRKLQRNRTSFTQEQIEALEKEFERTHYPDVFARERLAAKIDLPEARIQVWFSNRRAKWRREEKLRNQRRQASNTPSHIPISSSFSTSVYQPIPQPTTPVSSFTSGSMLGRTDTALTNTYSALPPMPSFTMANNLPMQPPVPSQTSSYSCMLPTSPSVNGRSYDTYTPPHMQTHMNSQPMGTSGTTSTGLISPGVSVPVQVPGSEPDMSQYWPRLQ
Procedure, shortened: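 Readout: reporter transcript fluorescence after RT-PCR and capillary electrophoresis. Cells: HepG2, transiently transfected with cis-regulated MRTUs. Exposure 24 h. Gain or loss of signal fitted bidirectionally relative to DMSO.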

[2] = ATG_PXRE_CIS: Attagene CIS-FACTORIAL HepG2 Assay for human Pregnane X Receptor Element (PXRE) (AID 2282957); conditions: HepG2 Attagene CIS-FACTORIAL PXRE reporter, mRNA; actives raise or lower the signal
Procedure, shortened: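 Fluorescent capillary electrophoresis of amplified reporter cDNA gave the signal, collected 24 h after dosing HepG2 cells that held transfected cis-element reporter constructs.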

[3] = ATG_PPRE_CIS: Attagene CIS-FACTORIAL HepG2 Assay for human Peroxisome Proliferator-activated Response Element (PPRE) (AID 2282958); conditions: HepG2 PPRE cis-element reporter, Attagene transcription factor profiling; actives raise or lower the signal
Procedure, shortened: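 DMSO served as negative control and baseline for bidirectional curve fitting. Signal came from PPRE-regulated reporter mRNA in HepG2 cells, measured 24 h post-dosing by RT-PCR, 6-FAM primer extension and capillary electrophoresis.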

[4] = ATG_RORE_CIS: Attagene CIS-FACTORIAL HepG2 Assay for human RAR-related Orphan Receptor Element (RORE) (AID 2282959); conditions: HepG2 Attagene cis-factorial RORE reporter, mRNA; actives raise or lower the signal
Procedure, shortened: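 Transfect HepG2 with MRTUs; treat 24 h; extract RNA; RT with oligo(dT); PCR with reporter-specific primers; 6-FAM primer extension; HpaI digest 2 h at 37 C; capillary electrophoresis. Fit vs DMSO, bidirectional.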

[5] = ATG_Sox_CIS: Attagene CIS-FACTORIAL HepG2 Assay for human SRY-box transcription factor (SOX) (AID 2282960); conditions: HepG2 Attagene cis-factorial SOX reporter, mRNA; actives raise or lower the signal
Procedure, shortened: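 Fluorescence-labelled cDNA fragments from reporter transcripts, sized by CE, give the signal. Cells: HepG2, transiently transfected with cis-regulated reporter units. Exposure 24 h; DMSO negative control; bidirectional curve fitting.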

[6] = biological target: Transcription factor Sp1 (Homo sapiens) (UniProt P08047); assay: ATG_Sp1_CIS: Attagene CIS-FACTORIAL HepG2 Assay for human Specificity Protein 1 (Sp1) (AID 2282961); conditions: HepG2 Sp1 cis-reporter transcription, actives raise or lower the signal
Chain of Transcription factor Sp1 (Homo sapiens) (P08047 whole entry, looked up): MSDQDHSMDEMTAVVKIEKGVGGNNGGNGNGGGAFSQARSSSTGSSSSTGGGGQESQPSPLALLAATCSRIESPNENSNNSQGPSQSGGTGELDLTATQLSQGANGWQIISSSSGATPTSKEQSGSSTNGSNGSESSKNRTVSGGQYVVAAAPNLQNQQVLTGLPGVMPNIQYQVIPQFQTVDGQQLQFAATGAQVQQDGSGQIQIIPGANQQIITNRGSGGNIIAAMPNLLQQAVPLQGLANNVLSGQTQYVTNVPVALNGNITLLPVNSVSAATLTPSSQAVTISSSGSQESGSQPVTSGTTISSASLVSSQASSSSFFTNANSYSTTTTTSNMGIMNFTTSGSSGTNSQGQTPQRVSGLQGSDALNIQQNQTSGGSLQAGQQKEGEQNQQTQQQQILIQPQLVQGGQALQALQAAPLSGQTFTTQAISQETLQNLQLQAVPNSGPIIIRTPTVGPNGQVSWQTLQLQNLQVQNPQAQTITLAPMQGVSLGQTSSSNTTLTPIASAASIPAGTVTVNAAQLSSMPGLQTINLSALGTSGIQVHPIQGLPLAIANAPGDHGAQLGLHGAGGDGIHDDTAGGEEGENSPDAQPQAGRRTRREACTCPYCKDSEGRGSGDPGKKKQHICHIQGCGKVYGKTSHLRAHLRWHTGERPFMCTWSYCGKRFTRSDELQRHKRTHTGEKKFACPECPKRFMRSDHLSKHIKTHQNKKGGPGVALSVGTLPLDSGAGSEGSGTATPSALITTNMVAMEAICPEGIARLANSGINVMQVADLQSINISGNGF
Procedure, shortened: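 Chemicals are dosed onto HepG2 cells transfected with multiple cis-promoter reporter constructs, and after 24 h reporter RNA is reverse-transcribed, PCR-amplified and resolved by capillary electrophoresis for fluorescence quantitation; activity is scored up or down against DMSO.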

[7] = biological target: Signal transducer and activator of transcription 3 (Homo sapiens) (UniProt P40763); assay: ATG_STAT3_CIS: Attagene CIS-FACTORIAL HepG2 Assay for human Signal Transducer and Activator of Transcription 3 (STAT3) (AID 2282963); conditions: HepG2, Attagene cis-factorial STAT3 reporter transcription; actives raise or lower the signal
Chain of Signal transducer and activator of transcription 3 (Homo sapiens) (P40763 whole entry, looked up): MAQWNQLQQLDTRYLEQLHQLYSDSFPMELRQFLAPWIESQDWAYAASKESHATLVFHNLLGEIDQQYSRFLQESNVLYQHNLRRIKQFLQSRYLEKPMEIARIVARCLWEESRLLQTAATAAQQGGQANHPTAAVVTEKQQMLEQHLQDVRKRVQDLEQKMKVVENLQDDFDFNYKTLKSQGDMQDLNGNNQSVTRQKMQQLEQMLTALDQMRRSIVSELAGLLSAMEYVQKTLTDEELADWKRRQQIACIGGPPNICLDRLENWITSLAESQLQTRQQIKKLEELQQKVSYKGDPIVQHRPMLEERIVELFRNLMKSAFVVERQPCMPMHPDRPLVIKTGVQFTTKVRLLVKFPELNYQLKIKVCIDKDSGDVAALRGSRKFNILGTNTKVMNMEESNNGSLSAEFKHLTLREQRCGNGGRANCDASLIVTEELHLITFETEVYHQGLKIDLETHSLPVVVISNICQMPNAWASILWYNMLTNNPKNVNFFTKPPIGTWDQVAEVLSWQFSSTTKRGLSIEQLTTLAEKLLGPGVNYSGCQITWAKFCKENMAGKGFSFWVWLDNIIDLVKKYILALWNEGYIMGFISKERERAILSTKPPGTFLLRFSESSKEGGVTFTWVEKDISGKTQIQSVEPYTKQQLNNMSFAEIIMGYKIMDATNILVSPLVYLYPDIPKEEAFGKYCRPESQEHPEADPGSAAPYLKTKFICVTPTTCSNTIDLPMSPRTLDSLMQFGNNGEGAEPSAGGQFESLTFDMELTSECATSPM
Procedure, shortened: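 HepG2, MRTU-transfected, 24 h dosing. RNA → RT → PCR → FAM label → HpaI → CE. Bidirectional fit vs DMSO.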

[8] = ATG_TA_CIS: Attagene CIS-FACTORIAL HepG2 Assay for human TA Basal Promoter (AID 2282964); conditions: HepG2 Attagene CIS-factorial TA basal promoter reporter; actives raise or lower the signal
Procedure, shortened: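 Read-out: fluorescent reporter-transcript fragments resolved by capillary electrophoresis after RT-PCR and HpaI digestion. Source: HepG2 cells carrying transiently transfected multi-reporter cis constructs, treated 24 h. Endpoint fitted bidirectionally relative to DMSO.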

[9] = ATG_TCF_b_cat_CIS: Attagene CIS-FACTORIAL HepG2 Assay for human T-Cell-Factor with beta-catenin (TCF/b-cat) (AID 2282965); conditions: HepG2 TCF/beta-catenin cis-reporter transcription, actives raise or lower the signal
Procedure, shortened: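 Using capillary electrophoresis as the read-out, labelled reporter cDNA fragments from transiently transfected HepG2 were sized and quantified. Exposure lasted 24 hours; activity in either direction was referenced to DMSO.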

[10] = ATG_TAL_CIS: Attagene CIS-FACTORIAL HepG2 Assay for human TAL Basal Promoter (AID 2282966); conditions: HepG2 Attagene cis-factorial TAL promoter reporter; actives raise or lower the signal;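 also: background control endpoint measuring basal TAL promoter reporter mRNA not a specific factor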
Procedure, shortened: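 Transiently transfected HepG2 (cis-regulated reporter units), 24 h treatment, mRNA read by fluorescent CE after RT-PCR; bidirectional fit, DMSO baseline.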

[11] = ATG_TGFb_CIS: Attagene CIS-FACTORIAL HepG2 Assay for human Transforming Growth Factor (TGF) (AID 2282967); conditions: HepG2 Attagene CIS TGFb reporter, mRNA transcription; actives raise or lower the signal
Procedure, shortened: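 Transient MRTU transfection of HepG2 (FuGene 6). Dose 24 h. TriZol RNA, oligo(dT) RT, PCR, 6-FAM primer extension, HpaI cut, CE. Bidirectional fit, DMSO = baseline.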

[12] = ATG_VDRE_CIS: Attagene CIS-FACTORIAL HepG2 Assay for human Vitamin D Receptor Element (VDRE) (AID 2282968); conditions: HepG2 VDRE cis-reporter transcription, actives raise or lower the signal
Procedure, shortened: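 Steps: transfect HepG2 with multiple reporter transcription units; dose chemicals 24 h; isolate RNA; RT-PCR; label with 6-FAM primer extension; HpaI digest; capillary electrophoresis. Curves fitted both directions against DMSO.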

[13] = biological target: Nuclear receptor subfamily 1 group I member 3 (Homo sapiens) (UniProt Q14994); assay: ATG_CAR_TRANS: Attagene TRANS-FACTORIAL HepG2 Assay for human Constitutive Androstane Receptor (CAR) (AID 2282969; active = hit-call score of the fitted dose curve at least 0.9, where 1 is the maximum;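 also: activators raise reporter mRNA above DMSO so AC50 marks induction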); conditions: HepG2 Attagene TRANS-FACTORIAL CAR reporter
Chain of Nuclear receptor subfamily 1 group I member 3 (Homo sapiens) (Q14994 whole entry, looked up, the tested form may be a part): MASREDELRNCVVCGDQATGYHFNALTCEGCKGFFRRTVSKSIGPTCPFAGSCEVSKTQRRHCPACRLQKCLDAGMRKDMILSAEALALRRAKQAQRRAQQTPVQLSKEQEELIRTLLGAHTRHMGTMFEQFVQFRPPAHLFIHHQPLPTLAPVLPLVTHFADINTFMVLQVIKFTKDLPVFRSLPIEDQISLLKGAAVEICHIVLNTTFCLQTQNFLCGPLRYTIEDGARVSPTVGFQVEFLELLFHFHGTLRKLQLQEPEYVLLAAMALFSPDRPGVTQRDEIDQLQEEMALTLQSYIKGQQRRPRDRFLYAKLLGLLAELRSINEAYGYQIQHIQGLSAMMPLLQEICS
Procedure, shortened: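 Steps: transient transfection of HepG2 with multiple GAL4-UAS reporter units; 24 h compound incubation; RNA isolation, RT-PCR, 6-FAM primer extension, HpaI digest; capillary electrophoresis. Gain-of-signal relative to DMSO negative control.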

[14] = biological target: Estrogen receptor (Homo sapiens) (UniProt P03372); assay: ATG_ERa_TRANS: Attagene TRANS-FACTORIAL HepG2 Assay for human Estrogen Receptor alpha (ERa) (AID 2282970; active = hit-call score of the fitted dose curve at least 0.9, where 1 is the maximum); conditions: HepG2 Attagene TRANS ERa GAL4 reporter, mRNA
Chain of Estrogen receptor (Homo sapiens) (P03372 whole entry, looked up, the tested form may be a part): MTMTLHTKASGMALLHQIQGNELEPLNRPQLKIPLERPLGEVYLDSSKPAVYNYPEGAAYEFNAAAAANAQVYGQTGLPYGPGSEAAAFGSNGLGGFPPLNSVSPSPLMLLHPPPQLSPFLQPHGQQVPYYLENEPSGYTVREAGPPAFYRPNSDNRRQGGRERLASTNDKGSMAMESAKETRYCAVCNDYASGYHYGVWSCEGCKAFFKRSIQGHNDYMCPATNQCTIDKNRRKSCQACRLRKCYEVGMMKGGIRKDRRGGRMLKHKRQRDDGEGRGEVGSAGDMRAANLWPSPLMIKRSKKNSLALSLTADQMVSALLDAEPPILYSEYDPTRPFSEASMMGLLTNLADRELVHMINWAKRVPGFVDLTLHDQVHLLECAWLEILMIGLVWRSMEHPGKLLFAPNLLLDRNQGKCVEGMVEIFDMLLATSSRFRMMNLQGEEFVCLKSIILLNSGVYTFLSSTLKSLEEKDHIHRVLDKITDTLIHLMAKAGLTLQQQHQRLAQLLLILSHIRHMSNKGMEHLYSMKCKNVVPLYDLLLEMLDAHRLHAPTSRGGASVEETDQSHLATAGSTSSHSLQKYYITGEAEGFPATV
Procedure, shortened: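 One of 30 multiplexed endpoints from a HepG2 TRANS system, this one reports ERa-Gal4-driven reporter mRNA. Transcripts were quantified 24 hours post-dosing by fluorescent RT-PCR and capillary electrophoresis, with activity scored as induction over DMSO.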

[15] = biological target: X-box-binding protein 1 (Homo sapiens) (UniProt P17861); assay: ATG_Xbp1_CIS: Attagene CIS-FACTORIAL HepG2 Assay for human X-box Binding Protein 1 (XBP1) (AID 2282972); conditions: HepG2 XBP1 cis-element reporter, Attagene multiplex; actives raise or lower the signal
Chain of X-box-binding protein 1 (Homo sapiens) (P17861 whole entry, looked up, the tested form may be a part): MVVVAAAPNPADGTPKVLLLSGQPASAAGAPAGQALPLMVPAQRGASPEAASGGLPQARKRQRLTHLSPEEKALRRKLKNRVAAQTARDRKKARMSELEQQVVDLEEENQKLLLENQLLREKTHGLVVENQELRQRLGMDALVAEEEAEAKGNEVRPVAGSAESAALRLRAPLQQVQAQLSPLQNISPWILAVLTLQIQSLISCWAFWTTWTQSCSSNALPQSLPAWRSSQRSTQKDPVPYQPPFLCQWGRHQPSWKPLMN
Procedure, shortened: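 Read-out: fluorescent reporter mRNA fragments resolved by capillary electrophoresis after RT-PCR. Human HepG2 liver cells carried transfected cis-promoter reporter units and were exposed to chemicals for 24 hours. Gain or loss of signal fitted relative to DMSO baseline.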

[16] = ATG_M_19_TRANS: Attagene TRANS-FACTORIAL HepG2 Assay for M19 Transcription Factor (Internal Marker) (AID 2282974; active = hit-call score of the fitted dose curve at least 0.9, where 1 is the maximum); conditions: HepG2 Attagene TRANS-FACTORIAL M19 internal marker reporter
Procedure, shortened: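 Multiplexed TRANS format: HepG2 liver cells bearing transient GAL4-UAS reporter units, chemical treatment 24 h, reporter transcripts quantified by RT-PCR plus capillary electrophoresis. DMSO defines baseline.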

[17] = ATG_SREBP_CIS: Attagene CIS-FACTORIAL HepG2 Assay for human Sterol Regulatory Element Binding (SREBP) (AID 2282962); conditions: HepG2 Attagene cis-factorial SREBP reporter, mRNA; actives raise or lower the signal
Procedure, shortened: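 Readout: fluorescent reporter-transcript peaks resolved by capillary electrophoresis after RT-PCR. Cells were human HepG2 carrying transfected cis-promoter reporter constructs, dosed for 24 h. Gain or loss of signal was fitted against DMSO controls.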

[18] = biological target: Steroid hormone receptor ERR1 (Homo sapiens) (UniProt P11474); assay: ATG_ERRa_TRANS: Attagene TRANS-FACTORIAL HepG2 Assay for human Estrogen-Related Receptor alpha (ERRa) (AID 2282971; active = hit-call score of the fitted dose curve at least 0.9, where 1 is the maximum); conditions: HepG2 Attagene TRANS reporter, ERRa transactivation
Chain of Steroid hormone receptor ERR1 (Homo sapiens) (P11474 whole entry, looked up, the tested form may be a part): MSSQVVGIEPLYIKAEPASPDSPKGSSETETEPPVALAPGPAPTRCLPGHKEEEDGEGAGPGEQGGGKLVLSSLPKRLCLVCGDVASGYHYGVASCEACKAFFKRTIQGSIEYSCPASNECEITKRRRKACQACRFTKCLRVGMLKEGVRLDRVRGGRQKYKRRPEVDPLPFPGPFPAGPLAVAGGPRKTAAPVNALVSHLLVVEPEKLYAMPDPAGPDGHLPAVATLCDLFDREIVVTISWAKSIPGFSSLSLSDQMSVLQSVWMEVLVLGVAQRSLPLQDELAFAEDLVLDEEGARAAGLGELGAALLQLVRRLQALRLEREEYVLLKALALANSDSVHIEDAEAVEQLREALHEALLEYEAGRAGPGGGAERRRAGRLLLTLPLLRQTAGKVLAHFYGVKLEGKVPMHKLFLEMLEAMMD
Procedure, shortened: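 HepG2 cells transiently transfected with multiplexed GAL4-UAS reporter units reading chimeric ERRa-Gal4 activity; 24 h compound exposure. Reporter mRNA measured by RT-PCR, 6-FAM labelling, HpaI digest and capillary electrophoresis; gain of signal fitted versus DMSO baseline.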

[19] = ATG_GAL4_TRANS: Attagene TRANS-FACTORIAL HepG2 Assay for GAL4 (Internal Marker) (AID 2282976; active = hit-call score of the fitted dose curve at least 0.9, where 1 is the maximum); conditions: HepG2 Attagene TRANS GAL4 internal marker reporter
Procedure, shortened: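 HepG2 cells transiently transfected with multiplexed GAL4-UAS reporter constructs were dosed for 24 h. Reporter mRNA was measured by RT-PCR, 6-FAM primer extension, HpaI digestion and capillary electrophoresis, and gain of signal was fitted relative to DMSO.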

[20] = biological target: Estrogen-related receptor gamma (Homo sapiens) (UniProt P62508); assay: ATG_ERRg_TRANS: Attagene TRANS-FACTORIAL HepG2 Assay for human Estrogen-Related Receptor gamma (ERRg) (AID 2282977; active = hit-call score of the fitted dose curve at least 0.9, where 1 is the maximum;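 also: hits increase reporter signal over DMSO so potencies reflect activators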); conditions: HepG2 Attagene TRANS reporter, ERRg transactivation
Chain of Estrogen-related receptor gamma (Homo sapiens) (P62508 whole entry, looked up, the tested form may be a part): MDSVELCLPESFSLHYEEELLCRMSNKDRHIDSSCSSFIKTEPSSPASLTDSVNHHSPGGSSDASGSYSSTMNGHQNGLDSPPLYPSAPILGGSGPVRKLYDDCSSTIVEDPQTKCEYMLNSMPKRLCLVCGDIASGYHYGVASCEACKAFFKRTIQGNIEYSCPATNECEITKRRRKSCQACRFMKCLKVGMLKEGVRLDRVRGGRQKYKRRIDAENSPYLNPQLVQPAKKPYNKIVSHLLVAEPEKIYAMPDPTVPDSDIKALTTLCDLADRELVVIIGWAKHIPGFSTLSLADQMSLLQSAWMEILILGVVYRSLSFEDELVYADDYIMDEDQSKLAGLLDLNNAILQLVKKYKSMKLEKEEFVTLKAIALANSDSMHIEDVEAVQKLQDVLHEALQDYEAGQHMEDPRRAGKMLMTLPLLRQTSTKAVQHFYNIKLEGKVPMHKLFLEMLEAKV
Procedure, shortened: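 Exogenous NR-Gal4 chimera activity measured as reporter transcript induction after 24 h in transiently transfected HepG2 cells. RNA reverse-transcribed, PCR-amplified, 6-FAM-labelled and resolved by capillary electrophoresis; increase over DMSO baseline.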

Measured: AC50

C=CC(C)(CCC=C(C)C)OC(=O)CC(C)C (stereo not given)
inactive: [1] | [3] | [4] | [5] | [6] | [7] | [8] | [9] | [10] | [11] | [12] | [13] | [14] | [15] | [16]
active: [2] 6.26 µM

CC(C)=CC1CC(C)CCO1 (stereo not given)
inactive: [1] | [2] | [3] | [4] | [5] | [6] | [17] | [7] | [9] | [10] | [11] | [12] | [15]

Cc1cc(C)c(C)c(C)c1
inactive: [1] | [2] | [3] | [4] | [5] | [6] | [7] | [8] | [9] | [10] | [11] | [12] | [13] | [18] | [15] | [16] | [19] | [20]

O=S(=O)(O)c1cc(S(=O)(=O)O)c2ccc3c(S(=O)(=O)O)cc(S(=O)(=O)O)c4ccc1c2c43
inactive: [1] | [2] | [3] | [4] | [5] | [6] | [17] | [7] | [9] | [10] | [11] | [12] | [14] | [15]

COC(=O)/C=C/C(C)=C\C=C\C(C)=C\C=C\C=C(C)\C=C\C=C(C)\C=C\C(=O)O
active: [2] 60.8 µM
inactive: [1] | [3] | [4] | [5] | [6] | [17] | [7] | [9] | [10] | [11] | [12] | [15] | [20]

CC(=O)C=CC1C(C)=CCC(C)C1(C)C (stereo not given)
active: [2] 0.972 µM
inactive: [1] | [3] | [4] | [5] | [6] | [17] | [9] | [10] | [11] | [12] | [13] | [14] | [15] | [19] | [20]

O=c1cc[nH]c(=S)[nH]1
inactive: [1] | [2] | [3] | [4] | [5] | [6] | [7] | [8] | [9] | [10] | [11] | [14] | [15] | [20]

From PubChem BioAssay (EPA / NIEHS)
